About 64,000 (15%) of roughly 420,000 compounds were called active. Roughly 27% stayed inconclusive and do not appear here. Not all results are given here. A number with no mark means an inactive call. Calls come from the whole dose curve; as a rule, active = well fitted inhibition curve with a large enough effect; inconclusive = small, poorly fitted or top-dose-only effect; inactive = flat fitted curve, though single readings scatter.
experiment: qHTS for Inhibitors of human tyrosyl-DNA phosphodiesterase 1 (TDP1): qHTS in cells in absence of CPT; conditions: DT40 Tdp1-/- hTDP1 cells, no CPT, ATP luminescence, 48 h; activity change, negative = growth inhibition: at 46.2 µM (top of the series); note: nearly all actives have a fitted effect of over 55% in size
Summary of the method: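 Camptothecin absent (DMSO only). Human TDP1-complemented DT40 knockout cells, 400 cells/well, 37 °C for minimum 48 hr; ATP measured via CellTiter-Glo, 30 min dark incubation, luminescence.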
% is set by controls: 0 for no effect and ±100 for the full control effect; potency is the fitted concentration of half-maximal effect.

SMILES | activity change, negative = growth inhibition [%] | Potency
Cc1ccccc1N1CCN(C2CCCN(C(=O)c3cn4c(C)cccc4n3)C2)CC1 (stereo not drawn) |  | 14600 nM (active)
CC(/C=C/C1(O)C(C)CC(=O)CC1(C)C)OC1OC(CO)C(O)C(O)C1O (stereo not drawn) | -23.3 | 
Cc1ccc(C23CC4CC(CC(C(=O)NCC(=O)O)(C4)C2)C3)cc1 | -8.94 | 
Cc1cc(C)cc(NC(=O)N2CCCCCCC2)c1 | -17.7 | 
CN(CC(=O)Nc1ccc(F)c(F)c1F)C(=O)C1CC(=O)N(C2CCCC2)C1 (stereo not drawn) | -24.1 | 
CCOc1ccc(S(=O)(=O)Nc2nc3cc(OC)ccc3s2)cc1 | 4.1 | 
COc1ccc2oc(N)nc2c1 | -16.7 | 
COCCNC(=O)CCCn1c(=O)c2ccccc2n(Cc2cccc([N+](=O)[O-])c2)c1=O | 6.9 | 
Cc1c(C#N)c2ncn(CC#N)c(=O)c2n1-c1ccccc1 | -2.44 | 
COc1cccc(Cn2c(=O)c(-c3cc(F)cc(F)c3)nc3cnc(OC)nc32)c1 |  | 116 nM (active)
Cc1ccc(C)c(NS(=O)(=O)c2c(C)[nH]c(C)c2C(=O)N2CCCCC2)c1 | -1.44 | 
O=C(c1cnccn1)N1CCC2(CCCN(Cc3ccccc3)C2)CC1 | -1.1 | 
COc1ccc(NC(=O)C2CCCN(S(=O)(=O)c3cccc4cccnc34)C2)cc1 (stereo not drawn) | -42.5 | 
O=P(O)(CP(=O)(c1ccccc1)c1ccccc1)c1ccccc1O | 5.16 | 
O=C(c1csnn1)N1CCC2(CCN(Cc3nccs3)CC2)CC1 | -9.33 | 
CC(=O)OC1CCC2(O)CC1(C)CCC1C2CC1(C)C (stereo not drawn) | -13.3 | 
COc1cc(/C=C/C(=O)O)cc(S(=O)(=O)Nc2ccccc2SC)c1OC | -12.2 | 
COc1cccc(Cn2c(=O)cnc3cncnc32)c1 |  | 731 nM (active)
COCOc1cccc(CN2CCC(C)(Oc3ccc(SC)cc3)C2)c1 (stereo not drawn) |  | 10300 nM (active)
Cc1nn(C)c(Cl)c1CN1CCC(n2nccc2NC(=O)C2CCCC2)CC1 | 11.6 | 
CC(C)c1ccc(NC(=O)c2ccc3c(O)c(S(=O)(=O)c4ccccc4)c(=O)[nH]c3c2)cc1 | -26.3 | 
CCc1ccc(NC(=O)CS(=O)CC(=O)NCCCc2ccccc2)cc1 (stereo not drawn) | -20 | 
Cc1ccc(SCCC(=O)Nc2cc(C)on2)cc1 | 1.17 | 
COC(=O)/C(C#N)=C/c1occc1C | 0.245 | 
CCc1c(Nc2ccccc2C)nc(N)[nH]c1=O | -8.5 | 
CCN(CC)C(=O)C(=O)c1cn(CC(=O)NCc2ccc3c(c2)OCO3)c2ccccc12 | -6.26 | 
COC(=O)Cc1[nH]n(-c2nc3ccccc3s2)c(=O)c1C(C)=Nc1ccc(OC)cc1 |  | 3260 nM (active)
CCOC(=O)C1=C(c2ccc(OC)cc2)C(=O)c2ccccc2C1=O |  | 1460 nM (active)
